Sampled rows, rich in hits. Any-hit rate of the full collection: about 17%.
TDP1 cell noCPT = qHTS for Inhibitors of human tyrosyl-DNA phosphodiesterase 1 (TDP1): qHTS in cells in absence of CPT | DT40 Tdp1-/- hTDP1 cells, no CPT, ATP luminescence, 48 h | Potency, µM (highest dose often 46.2 µM), inactives show at the highest dose activity change, negative = growth inhibition, actives largely listed as inhibitors | 15% of 420,000 active; also: % is scaled to controls: 0 for no effect and ±100 for the full control effect; nearly all actives have a fitted effect of over 55% in size
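Stably hTDP1-transfected Tdp1-null chicken DT40 cells were treated with library compounds minus camptothecin and grown for at least 48 hr at 37 °C, after which cellular ATP was quantified by luminescence.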
TGFb SMAD3 inh = inhibitors of TGF-b signaling | HepG2 CAGA-GFP TGF-b/SMAD3 reporter, GFP fluorescence, 18 h; TGF-beta stimulated, 500 pg/mL final | Potency, µM (highest dose often 46.1 µM), for the others: at the highest dose activity, negative = inhibition, most hits filed as inhibitors | 1.2% of 410,000 active; also: % is scaled to controls: 0 for no effect and ±100 for the full control effect; nearly all actives have a fitted effect of over 65% in size
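HEPG2 CAGA-GFP reporter cells (1000/well, DMEM with 1% FBS) received compounds, then recombinant TGF-beta at 500 pg/mL final for 18 hours at 37 degrees C. Per-cell GFP summed per well was normalised to unstimulated and stimulated DMSO controls before curve fitting.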
TDP1 cell CPT = growth inhibition of DT40 Tdp1-/-;hTDP1 cells with camptothecin (screen for TDP1 inhibitors). chicken DT40 Tdp1-/-;hTDP1 cells + 20 nM CPT, ATP luminescence, 48 h. Potency, µM (series often up to 46.2 µM), for the others: top-dose activity change, negative = growth inhibition, actives largely listed as inhibitors. 12% of 420,000 active. AID 686979; also: % is scaled to controls: 0 for no effect and ±100 for the full control effect; nearly all actives have a fitted effect of over 55% in size
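Chicken DT40 Tdp1-/- cells complemented with human TDP1, 400 cells/well, exposed to compounds plus 20 nM camptothecin for at least 48 h at 37 C; viability read as ATP content by CellTiter-Glo luminescence.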
ATXN viability = viability counter-screen for ATXN expression inhibitors; Potency, µM (titrated, usually from 56.7 µM), most hits filed as cytotoxic; 0.49% of 400,000 active; S2 cells (HEK-293 line with an ATXN2-luciferase reporter) viability, CellTiter-Fluor protease fluorescence, 24 h; also: nearly all actives have a fitted effect of over 40% in size
ATXN2 expr inh = ATXN2 expression inhibition | HEK-293 ATXN2-luciferase reporter, luminescence, 24 h | AID 1745845 | 0.72% of 360,000 active | Potency, µM (series often up to 57 µM), inactives show top-dose activity change, negative = inhibition, usual class: inhibitors; also: % is scaled to controls: 0 for no effect and ±100 for the full control effect; nearly all actives have a fitted effect of over 55% in size
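qHTS (up to 57 uM final) was run with 24 h compound exposure of reporter cells at 37 °C. Each well was multiplexed: SteadyGlo luminescence measured ATXN2-luciferase expression after a fluorogenic Gly-Phe-AFC viability readout (25 uM final).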
HepG2 tox = HepG2 cytotoxicity, counter-screen for TGF-b inhibitors; Potency, µM (top dose mostly 46.1 µM), for the others: at the highest dose activity change, negative = cytotoxicity, hits mostly cytotoxic; HepG2 CAGA-GFP viability, ATP luminescence, 18 h; 0.76% of 410,000 active
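HepG2 CAGA-GFP cells (1000/well, DMEM with 1% FBS) received compound, then TGF-beta at 500 pg/mL final, and were incubated 18 hours at 37 degrees C. Viability was read by CellTiter-Glo luminescence. Media-only wells were set as complete cell-killing and DMSO as no toxicity.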
Active calls of the source: *; i = inactive; ? = inconclusive; . = no result shown; [ ] = another dose, or the depositor's remark. Calls follow the shape of the dose curve; as a rule, active = well fitted curve in the direction sought with a large enough effect; inconclusive = small, poorly fitted or top-dose-only effect, or another doubt; inactive = no such curve, though single readings can be large; an effect the other way counts as inactive or inconclusive. Potency is read from the fitted curve at half-maximal effect.

SMILES | TDP1 cell noCPT | TGFb SMAD3 inh | TDP1 cell CPT | ATXN viability | ATXN2 expr inh | HepG2 tox
O=C(NCCN1CCN(c2cccc(Cl)c2)CC1)Nc1ccccc1 | 14.6µM* | ? | ? | i | -29.2% | -8.9%
COc1cccc(NC(=O)C2(C)CCN2C(=O)CCc2ccc(Cl)cc2Cl)c1 (stereo not drawn) | ? | 7.7% | ? | i | -19.3% | -33.2%
COc1ccc(-c2cc(C(=O)Nc3ccc(O)cc3)c3ccccc3n2)cc1OC | 1.46µM* | -9.6% | 10.3µM* | i | 14.8% | -19.6%
CCOc1ccc(Nc2nnc(-n3nc(C)cc3C)c3ccccc23)cc1 | 2.5% | ? | 3.6% | i | 1.3% | -2.0%
Cc1nn(Cc2c(F)c(F)c(F)c(F)c2F)c(C)c1NC(=O)c1cccc(COc2ccc(Cl)cc2)c1 | 7.31µM* | ? | 10.3µM* | i | -8.2% | 34.7%
COC(=O)c1scc(-c2ccc(C)cc2)c1S(=O)(=O)Nc1cc(C)c(Cl)cc1OC | 23.1µM* | -28.6% | 4.61µM* | i | -6.5% | -47.1%
COc1cccc(C(=O)Nc2ccc3nc(N4CCC(C)CC4)cc(C)c3c2)c1 | 20.6µM* | ? | 11.6µM* | ? | ? | -36.0%
Nc1ccc(N2CCCC2)c(S(=O)(=O)Nc2cccc(C(F)(F)F)c2)c1 | 29.1µM* | -19.6% | ? | i | -13.4% | -10.9%
CC1(C(=O)Nc2ccc3nc[nH]c3c2)CCN1C(=O)C1(c2ccccc2)CC1 (stereo not drawn) | -7.2% | 17.5% | ? | i | -5.5% | 10.2%
Cc1oc(-c2cc(F)cc(F)c2)nc1CN1CCN(C(=O)c2ccco2)CC1 | ? | -7.4% | ? | i | 6.8% | -57.5%
Cc1c(NC(=O)C(C)N2C(=O)C3CCCCC3C2=O)c(=O)n(-c2ccccc2)n1C (stereo not drawn) | -2.3% | 9.3% | 1.8% | i | 5.3% | 4.2%
COC(=O)c1sccc1NC(=O)c1cnc2cc(C)nn2c1C | 15.9% | 5.8% | 12.0% | i | 9.8% | 1.5%
CCOc1ccc(NC(=O)CSc2oc(-c3cccs3)nc2S(=O)(=O)c2ccc(Cl)cc2)cc1 | 13µM* | -5.8% | 18.4µM* | i | 2.4% | -13.0%
COc1ccccc1Oc1ncnc2c1cnn2-c1ccccc1 | ? | ? | 11.1% | i | 37.8% | 0.5%
COc1ccc(CCNC(=O)CCn2c(=O)c3cccn3c3ccc(F)cc32)cc1OC | 16.4µM* | -5.0% | ? | . | . | -10.3%
N#Cc1cc(-c2ccccc2)nn1-c1ccccc1 | 20.6µM* | 9.6% | ? | i | 26.5% | -1.5%
O=C1c2ccccc2C2(c3ccccc3)NCCN12 (stereo not drawn) | -6.6% | -0.3% | -4.5% | i | -1.3% | 1.6%
COC(=O)c1cccc(C(=O)N2CCc3c(cnc(C)c3CNC(=O)c3ccsc3)C2)c1 | 1.4% | . | -13.8%[9.04 µM] | i | . | .
COc1ccc(OC)c(S(=O)(=O)N2CCN(c3c(C)cccc3C)CC2)c1 | 0.2% | -3.6% | 0.8% | i | -12.3% | -21.1%
Cc1ccc(C)c(NC(=O)CN2C(=O)c3cccc4cccc2c34)c1 | ? | -8.5% | ? | i | 6.4% | 3.6%
CCN(CC)c1ccc(C(=O)NCc2ccc3c(c2)CCN3C(=O)c2ccc(F)cc2)cc1 | 4.61µM* | 21.8% | 5.8µM* | . | . | -0.7%
COc1ccc(CNc2nc(-c3ccccc3)nn2S(=O)(=O)c2ccccc2)cc1 | . | -5.6% | . | i | 45.8% | -2.5%
CCN(C[C@H]1N[C@@](Cc2ccccc2)(C(=O)OC)[C@H]2C(=O)N(C)C(=O)[C@@H]12)S(=O)(=O)c1ccc(C(F)(F)F)cc1 | 18.4µM* | -14.0% | 23.1µM* | ? | 0.0% | -10.7%
Cc1ccc(-c2nc3c4ccccc4ccn3c2CN2CCCCC2)cc1 | 23.1µM* | ? | 23.1µM* | i | 8.9% | -30.2%
CCC(=O)Nc1ccc(SC#N)cc1C | 5.01µM* | ? | 6.51µM* | ? | -13.9% | -42.0%
SMILES | TDP1 cell noCPT | TGFb SMAD3 inh | TDP1 cell CPT | ATXN viability | ATXN2 expr inh | HepG2 tox
CN(C)CC1CCC/C(=C\c2ccc(OC(=O)/C=C/c3ccccc3)cc2)C1=O (stereo not drawn) | 1.84µM* | -11.1% | 1.3µM* | . | 25.1µM* | -3.0%
Cc1ccc(CNC(=O)COC(=O)c2cccc(S(=O)(=O)N3CCCCC3)c2)cc1 | 21.4% | 9.2% | -20.3% | i | 1.6% | 21.7%
CCc1c(C)nc2cc(-c3ccc(Cl)cc3)[nH]n2c1=O | 2.31µM* | 0.8% | 3.66µM* | i | 41.9% | -71.1%
COc1ccc(Cl)cc1NC(=O)Cn1c(=O)n(-c2ccc(C)cc2)c(=O)c2ccc(C(=O)NCc3ccccc3Cl)cc21 | ? | ? | 4.61µM* | i | 6.9% | -6.5%
Cc1ccc(-c2cc(N)n(-c3ccc(F)cc3)n2)cc1 | -9.6% | 23.3% | -3.0% | i | 16.5% | 3.6%
COc1cccc(Oc2cc(Cl)nc(N)n2)c1 | 5.2% | 1.4% | 16.5% | i | -3.6% | -1.0%
C/C(Cl)=C\Cn1c(Nc2ccccc2)nc2c1c(=O)n(C)c(=O)n2C | ? | 12.0% | 11.2µM* | i | -3.8% | -23.9%
N#Cc1c(N)nc(Sc2ccc(Cl)cc2)c(C#N)c1-c1ccccc1Cl | 14.6µM* | -20.9% | 16.4µM* | ? | -15.0% | -18.9%
Fc1ccccc1SCc1nnc(-c2ccccc2Br)o1 | 25.9µM* | ? | 5.8µM* | ? | 77.3% | -8.6%
CCO[C@@H]1OC(C(=O)N2CCN(Cc3ccc4c(c3)OCO4)CC2)=C[C@H](c2coc3ccccc3c2=O)[C@H]1CCCO | 18.4µM* | -17.6% | 16.4µM* | ? | -4.4% | -20.6%
COc1ccc(N2CCN(C(=O)c3ccc(OCc4c(C)noc4C)c(OC)c3)CC2)cc1 | -21.1% | 2.7% | ? | i | -4.2% | 21.2%
CC(C(=O)c1ccc(-c2ccccc2)cc1)[n+]1ccccc1 (stereo not drawn) | 2.06µM* | -28.7% | 2.59µM* | i | ? | -0.3%
O=C(C[n+]1cc(-c2ccc(Cl)cc2)n2c1CCC2)Nc1nc(-c2ccccc2)cs1 | 5.8µM* | -18.4% | ? | i | . | -30.1%
Cc1ccc(/C(O)=C2/C(=O)C(=O)N(CC(=O)O)C2c2ccc([N+](=O)[O-])cc2)cc1 (stereo not drawn) | ? | 0.2% | 12.7% | i | 7.9% | -3.6%
CCc1ccc(C(O)c2ncc(-c3cccc4ccccc34)[nH]2)cc1 (stereo not drawn) | 16.4µM* | ? | ? | ? | ? | -46.8%

Screening data deposited in PubChem by National Center for Advancing Translational Sciences (NCATS).
